# BJeLR lethal: MLPCN primary cell-based screen for lethality selective to Ras in HRASV12 cells; BJeLR (HRASV12) viability, CellTiter-Glo ATP luminescence, 48 h; inhibition, % (concentration not given with the values); 300,000 tested, 0.17% active; AID 1554, 2009; in the data active means inhibition above about 50%; inconclusive means no clear call, values can overlap the other calls
# Anthrax LF inh2: Bacillus anthracis LF protease inhibitors, primary screen, biochemical, multiplex microsphere, MLPCN library. Lethal factor (Bacillus anthracis), P15917. multiplex microsphere protease cleavage assay. inhibition, % at 10 µM. 360,000 tested, 0.12% active. AID 588501, 2011
# Target sequence (P15917 whole entry, looked up): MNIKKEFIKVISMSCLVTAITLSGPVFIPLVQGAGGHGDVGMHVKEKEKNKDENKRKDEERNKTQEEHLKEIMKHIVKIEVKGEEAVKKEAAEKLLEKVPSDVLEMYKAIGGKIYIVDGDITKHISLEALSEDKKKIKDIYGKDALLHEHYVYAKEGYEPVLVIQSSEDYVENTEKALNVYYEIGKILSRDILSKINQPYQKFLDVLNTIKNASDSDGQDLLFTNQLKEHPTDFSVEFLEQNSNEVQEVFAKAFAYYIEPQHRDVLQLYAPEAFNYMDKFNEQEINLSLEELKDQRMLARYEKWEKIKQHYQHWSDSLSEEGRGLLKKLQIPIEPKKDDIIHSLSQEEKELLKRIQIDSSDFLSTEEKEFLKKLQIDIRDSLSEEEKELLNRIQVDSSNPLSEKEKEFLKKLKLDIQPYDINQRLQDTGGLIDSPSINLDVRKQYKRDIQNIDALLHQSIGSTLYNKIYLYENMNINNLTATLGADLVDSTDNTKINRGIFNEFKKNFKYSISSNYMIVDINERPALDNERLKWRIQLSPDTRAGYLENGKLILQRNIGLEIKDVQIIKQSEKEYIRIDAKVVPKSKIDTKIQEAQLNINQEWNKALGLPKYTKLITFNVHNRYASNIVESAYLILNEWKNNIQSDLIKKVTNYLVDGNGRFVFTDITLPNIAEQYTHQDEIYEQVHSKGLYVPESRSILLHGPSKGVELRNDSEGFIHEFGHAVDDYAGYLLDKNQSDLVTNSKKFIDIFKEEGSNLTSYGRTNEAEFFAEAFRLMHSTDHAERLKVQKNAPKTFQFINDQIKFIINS
# BoNT-A LC inh2: BoNT/A light chain protease inhibitors, primary screen, biochemical, flow cytometry, MLPCN library; Botulinum neurotoxin type A light chain protease (Clostridium botulinum A str. ATCC 3502); multiplex microsphere protease substrate cleavage; inhibition, % at 10 µM; 360,000 tested, 0.17% active; AID 588499, 2011
# BoNT F protease: BoNT/F light chain protease inhibitors, primary screen, biochemical, flow cytometry, MLPCN library | Botulinum neurotoxin type F light chain protease (Clostridium botulinum) | Multiplex microsphere protease cleavage assay | inhibition, % at 10 µM | 360,000 tested, 0.22% active | AID 588497, 2011; in the data active means inhibition above about 35%, passing the limit was not always enough; inconclusive means no clear call, values can overlap the other calls
# Autofluor counter: counter-screen for toxin protease inhibitors: compound fluorescence; compound autofluorescence counterscreen, microsphere flow cytometry; active compounds read high; fluorescence intensity (test concentration not listed); 360,000 tested, 3.1% active; AID 624483; in the data active means fluorescence intensity above about 16000; inconclusive means no clear call, values can overlap the other calls
# Numbers stand for hits; 0 = inactive; ? = inconclusive; - = not tested or not shown. This is a sample that favours compounds with a hit; in the whole collection about 3.5% have one here. Unless noted, no stated cut-off is given here; in the data, active means inhibition above about 30%; inconclusive means no clear call, values can overlap the other calls; inactive means below that.
SMILES,BJeLR lethal,Anthrax LF inh2,BoNT-A LC inh2,BoNT F protease,Autofluor counter
Cc1cccc(C)c1NC(=O)CSc1nnc(CCCCCNC(=O)OC(C)(C)C)o1,0,0,0,0,16539
CCOC(=O)N1CCN(C(=O)c2ccccc2N(C)S(C)(=O)=O)CC1,0,0,0,0,16798
CCNC(=O)c1c(C)[nH]c(C(=O)OCC)c1C,0,0,0,0,24505
CCOC(=O)c1c(C)n(CCN2CCN(C)CC2)c2ccc(OC)cc12,0,0,0,0,20539
CC(NC(=O)c1csc2ccccc12)C1CCCO1 (stereo unspecified),0,0,?,0,16909
CCCOc1ccc(CSc2nnc(CCC)n2N)cc1,0,0,0,0,0
CCOC1=C2CN(S(=O)(=O)c3ccc(C)cc3)[C@@H](c3ccc(CC)cc3)C[C@H]2[C@H]2C(=O)N(c3ccccc3)C(=O)[C@H]2C1,-,0,0,0,0
Nc1ccc(C(=O)CC(=O)Nc2ccc(Cl)cc2)cc1,0,0,0,0,0
C=CCNC(=S)/C(=C(/[O-])c1ccc([N+](=O)[O-])cc1)[n+]1ccccc1,0,0,0,0,0
CCC(=O)N1CCC(C)(C(=O)NCc2ccc(F)cc2)C1 (stereo unspecified),-,0,0,0,0
COc1ccc(CCN2C(=O)CCC2(C)c2nnnn2-c2ccc3c(c2)OCCO3)cc1OC (stereo unspecified),-,0,0,0,0
CCOc1ccccc1-n1c(COc2ccccc2)nnc1SCC(N)=O,0,0,0,0,0
CCCCN(C(=S)Nc1cccc(C)c1C)c1c(N)n(CCC)c(=O)[nH]c1=O,0,0,0,0,0
COc1ccc(C2CC(C(F)(F)F)n3nc(C(N)=O)c(Cl)c3N2)cc1OC (stereo unspecified),0,0,0,0,20210
Cc1cc(C)nc(N2CCCC(C(=O)NCc3cccc(C(F)(F)F)c3)C2)n1 (stereo unspecified),0,0,0,0,0
CN(Cc1cccs1)C(=O)C1CCN(S(=O)(=O)c2ccccc2)CC1,-,0,0,0,0
COc1ccc(C(=O)NNC(=O)CCc2ccccc2OC)cc1,0,0,0,0,0
O=C(C/C=N/OCc1ccc(Cl)cc1Cl)c1ccc(Cl)cc1,0,0,0,0,22103
COCCNC(=O)CSc1nc2cc(OC)c(OC)cc2c(=O)n1Cc1ccc(OC)cc1,0,0,?,0,22751
O=C(O)Cn1nncc1-c1ccc(C(F)(F)F)cc1,-,0,0,0,0
COC(=O)c1ccc(OC(=O)CN2C(=O)c3ccccc3C2=O)cc1,0,38,0,?,0
Clc1ccc(Nc2ncnc3c2cnn3-c2ccccc2)cc1,0,0,0,0,0
Cc1cc(C)c2[nH]c(=O)c(CN(CC3CCCO3)S(=O)(=O)c3ccc4c(c3)OCCO4)cc2c1 (stereo unspecified),0,0,0,0,21471
COc1ccc(N(CC(=O)Nc2ccccc2C(=O)NCCc2ccccc2)S(C)(=O)=O)cc1OC,0,0,0,0,21907
O=C(COC(=O)C1CC2C=CC1C2)Nc1ccc2c(c1)OC(F)(F)O2 (stereo unspecified),0,0,0,0,16493
SMILES,BJeLR lethal,Anthrax LF inh2,BoNT-A LC inh2,BoNT F protease,Autofluor counter
Cc1ccc(CNC(=O)c2sc3nc4c(c(C(F)(F)F)c3c2N)CCC4)cc1,0,0,?,0,24632
Cc1ccc(CCNC(=O)C2CCC(=O)N2CCc2ccccc2)cc1 (stereo unspecified),0,0,0,0,0
CCN1/C(=C/C=C/c2oc3ccc(-c4ccccc4)cc3[n+]2CC)Oc2ccc(-c3ccccc3)cc21,80,0,43,0,70271
CCOC(=O)C(CC)Sc1nnc2n1C(C)(C)Cc1ccccc1-2 (stereo unspecified),0,0,0,0,0
Cc1ccc(-c2nc3cc(C)c(Br)c(C)n3c2Cc2ccsc2)cc1,-,0,0,0,0
N#Cc1c(N)sc2c1CCCCCC2,0,0,0,0,24025
COC(=O)[C@]12CCCCC=C1N(Cc1ccccc1)C(=O)[C@H](CC(=O)N1CCC(c3ccccc3)CC1)C2,-,0,0,0,0
O=C(CSc1nnc(Cc2cccs2)n1Cc1ccco1)Nc1cccc(Cl)c1,0,0,0,0,22807
CN(C)S(=O)(=O)c1ccc2nc(NC(=O)c3cccs3)sc2c1,0,0,0,0,21214
CCN(CC)c1ccc(/C=N/c2sc3c(c2C#N)C2CCN3CC2)c(O)c1,-,0,0,0,22519
Cc1ccccc1COc1cccc(/C=N/NC(=O)c2nnn(-c3nonc3N)c2C)c1,0,0,0,0,0
CCOC(=O)C1CCN(Cc2c(F)cccc2Cl)CC1,0,0,0,0,25112
CN(Cc1nc2ccccc2n1C)c1ccccc1,0,-,-,-,-
CCn1nc(NC(=O)c2ccco2)c2cc3ccccc3nc21,0,0,0,0,16504
N#Cc1cn(C2OC(CO)C(O)C2O)c2ncnc(N)c12 (stereo unspecified),-,0,0,0,0
COc1cc(Sc2ccc(C)cc2)c(OC)cc1N,0,0,0,0,0
CCCNC(=O)C1(C)CCN(C(=O)c2cccnc2Oc2ccccc2)C1 (stereo unspecified),-,0,0,0,0
O=C(CCC(=O)OCC(=O)c1cccc([N+](=O)[O-])c1)Nc1ccccc1Cl,0,0,0,0,25045
CNc1nc(-c2ccccc2)c2sccc2n1,-,0,0,0,0
COc1cc(NC(=O)c2cccs2)c(OC)cc1NC(=O)CCC(=O)Nc1ccc2ncccc2c1,58,0,0,0,0
COc1ccc(NC(=O)c2c(C(F)(F)F)nn(C)c2SCc2ccccc2Cl)cc1,0,0,0,0,19414
CCOC(=O)c1c(C)nc(C)c(C(=O)OCC)c1-c1ccccc1,0,0,0,0,0
CCNC(=O)C1CCCN(C(=O)c2ccc3c(c2)CCO3)CC1 (stereo unspecified),-,0,0,0,0
O=C(CCC(=O)OCc1cccc([N+](=O)[O-])c1)Nc1ccccc1Cl,0,0,0,0,0
COc1ccc(N(CC(=O)N2CCc3ccccc32)S(=O)(=O)c2c(C)n[nH]c2C)cc1,0,0,?,0,17257
SMILES,BJeLR lethal,Anthrax LF inh2,BoNT-A LC inh2,BoNT F protease,Autofluor counter
CCOC(=O)N1CCN(C(=O)c2ccc(NS(C)(=O)=O)cc2)CC1,0,0,0,0,16339
Cc1cc(Cl)ccc1C(O)c1ncc(-c2ccc(C(F)(F)F)cc2)[nH]1 (stereo unspecified),-,0,0,0,0
COc1cccc(C#Cc2c(C=O)n(C)c3ccccc23)c1,-,37,36,0,0
O=C(NC(Cc1c[nH]c2ccccc12)C(=O)O)c1ccc(Br)cc1 (stereo unspecified),0,0,0,0,0
COC(=O)c1nn(-c2ccccc2)c(=O)cc1Oc1ccccc1,0,0,0,0,22483
CC(C)C[C@@H]1O[C@H](C(C)C)Cc2[nH][nH]c(=O)c21,-,0,0,0,0
COc1ccc(-c2nn3c(C4CCCCC4)nnc3s2)cc1OC,0,0,0,0,16665
COc1ccc(C2=Nn3c(nnc3C3CCCCC3)SC2)cc1OC,0,0,0,0,24718

# Bioassay records: PubChem, several laboratories
